Consider 58 compounds from PubChem BioAssay AID493011 (Sanford-Burnham Center for Chemical Genomics, 2011).

Among all 330,000 compounds or so, about 1,400 (0.42%) were called active.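 Rule for the calls: active = at least 40% inhibition at 20 µM here, with at most 30% in a related deaminase screen; inactive = the rest.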 The sample as a whole holds a higher share of actives than the screen did.

Sequence of DNA dC->dU-editing enzyme APOBEC-3A (Homo sapiens) (P31941 whole entry, looked up): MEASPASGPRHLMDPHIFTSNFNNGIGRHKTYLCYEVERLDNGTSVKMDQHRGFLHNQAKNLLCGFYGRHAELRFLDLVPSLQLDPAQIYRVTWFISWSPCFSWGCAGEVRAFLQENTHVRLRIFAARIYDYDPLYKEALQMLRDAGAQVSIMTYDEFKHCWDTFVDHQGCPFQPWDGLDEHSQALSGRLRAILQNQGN

This experiment addresses DNA dC->dU-editing enzyme APOBEC-3A (Homo sapiens) (UniProt P31941). In words: APOBEC3A ssDNA deaminase inhibitors, primary screen, selectivity assay for APOBEC3G inhibitor project, biochemical, FAM/TAMRA oligo cleavage fluorescence (AID 493011).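 Note: plate controls were A3A with DMSO for no effect and wells lacking A3A enzyme for full effect.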 Conditions: recombinant A3A, FAM/TAMRA ssDNA deamination fluorescence; at 20 µM; hits give high values.
Consider `CC[n+]1cc(C)ccc1/C=C/c1ccc(N(C)C)cc1`, for which the inhibition (commonly the drop in the measured response relative to a control, in per cent) was 64.4% (active). As for `CC(C)c1ccc(NC(=O)C2CCCN(S(=O)(=O)c3cccnc3)C2)cc1` (stereo not drawn), the figure is 3.03% (inactive). `O=C(N/N=C\c1cccnc1)c1cc(-c2ccccc2)nc2c(Cl)cccc12`: the inhibition was 43.3% (active).

Consider `C/C(=C\c1ccco1)CN1CCC(N2CCC(C(=O)N3CCOCC3)CC2)CC1`, for which the inhibition is -1.12% (inactive). Consider `CC(C)CCN1CCC(C)(NC(=O)c2ccccc2)C1=O` (stereo not drawn), for which the inhibition is 0.313% (inactive). As for `Cc1noc(C)c1S(=O)(=O)N(C)C[C@H]1Oc2ccc(NC(=O)C3CC3)cc2C(=O)N([C@H](C)CO)C[C@@H]1C`, the figure is -2.35% (inactive); as for `C/C(Cn1nnc2ccccc21)=N\OC(=O)c1cc(F)c(F)cc1Cl`, -2.44% (inactive); as for `Cc1sc(NC(=S)NC(=O)c2cccs2)nc1-c1ccc(CC(C)C)cc1`, 2.88% (inactive). In the case of `N#Cc1c(NC(=O)c2ccc(N3CCOCC3)c([N+](=O)[O-])c2)sc2c1CCCC2`, the inhibition was 2.01% (inactive). As for `CCn1c(CNC(=O)c2ccco2)nnc1SCC(=O)Nc1cccc(F)c1`, the figure is 0.913% (inactive). Consider `COc1ccccc1CNC(=O)COC(=O)c1sc(C)nc1C`, for which the inhibition is -1.57% (inactive).

Consider `CCNC(=O)COC(=O)CCNC(=O)c1cccc(C)c1`, for which the inhibition is 82.3% (active). `O=C(NCCCNCc1ccccc1)c1ccc(/C=N/O)nc1`: the inhibition is 0.078% (inactive).

For the compound `O=C(CSc1ccc([N+](=O)[O-])cn1)Nc1ccc(N2CCOCC2)c(Cl)c1`, the inhibition was -1.64% (inactive). Consider `Cc1ccc(CSc2nsc(C)c2C#N)cc1`, for which the inhibition is -2.03% (inactive). As for `CCN(C(=O)COc1ccc(C(=O)c2ccccc2)cc1)c1ccccc1`, the figure is -0.203% (inactive).

Turning to `Nc1nnc(SCC(=O)Nc2ccc3nc(SCC(=O)Nc4ccccc4)sc3c2)s1`, the inhibition was -1.31% (inactive). For the compound `Cc1cccc(C(=O)NCC(=O)OCC(=O)N(C)CC(=O)Nc2ccccc2Cl)c1`, the inhibition is -1.62% (inactive). Regarding `CCCCN(C(=O)c1ccc2ccccc2c1)c1c(N)n(CCCC)c(=O)[nH]c1=O`, the inhibition is -4.05% (inactive).

As for `O=C(CNC1CCCCC1)NCC1(c2ccccc2)CCCC1`, the inhibition was 56.4% (active). Consider `CNc1ccc([N+](=O)[O-])cc1C(=O)O`, for which the inhibition was 43.2% (active).

Take `CC(Oc1ccc(F)cc1)C(=O)N1CCN(c2ncccn2)CC1` (stereo not drawn): the inhibition is 3.53% (inactive). As for `NC(=O)c1ncc(C(F)(F)F)cc1Oc1ccc(F)cc1`, the figure is 2.03% (inactive); as for `COc1ccc(C2C3=C(CCCC3=O)N(CC(=O)O)C3=C2C(=O)CCC3)cc1`, -0.629% (inactive); as for `O=C(Nc1cccc(-c2nc3ccccc3[nH]2)c1)c1ccc(C(=O)Nc2cccc(-c3nc4ccccc4[nH]3)c2)cc1`, 52.5% (active). Turning to `CC(C)Cn1c(N2CCN(C(=O)/C=C/c3ccccc3)CC2)nc2ccccc21`, the inhibition is -1.07% (inactive). For `COc1ccccc1CNC(=O)CCCN1C(=O)NC2(CCCC2)C1=O`, the inhibition is -3.53% (inactive). On to `CCn1c(SCC(=O)Nc2ccc3c(c2)OCCO3)nnc1-c1ccncc1`, for which the inhibition is -2.5% (inactive). Turning to `C/C(=N\NC(=O)C1(C)CC1(Br)Br)c1ccc(C)cc1C` (stereo not drawn), the inhibition was 3.9% (inactive). `O=C1c2cccc3cccc(c23)C(=O)N1CCCCCc1n[nH]c(=S)o1`: the inhibition was -1.78% (inactive). Consider `COc1ccc(NC(=O)CN(C)C(=O)/C=C/c2cn(Cc3ccccc3)nc2-c2cccnc2)cc1`, for which the inhibition is 43.8% (active).

As to `CCN1C(=O)N[C@@H](c2ccccc2)C(C(=O)OC)=C1C`, the inhibition was 4.12% (inactive). In the case of `COc1cc(NC(=S)N2CCCC(C)C2)c(OC)cc1Cl` (stereo not drawn), the inhibition is -2.12% (inactive). Regarding `CC(=O)c1sc2nc(SCC(=O)N3CCCCC3)[nH]c(=O)c2c1C`, the inhibition was 2.37% (inactive). As for `CCN(CC)CCOC(=O)c1ccc(NC(=O)CNC(=O)c2ccccc2)cc1`, the figure is 49.1% (active); as for `O=C(COC(=O)C1CCN(S(=O)(=O)c2ccc3c(c2)OCCO3)CC1)Nc1ccccc1OC(F)F`, 3.88% (inactive); as for `COc1ccc(Cl)cc1NC(=O)COC(=O)c1ccc(Br)o1`, -2.56% (inactive).

With `S=C(Nc1cccnc1)Nc1ccccn1`, the inhibition was 63.4% (active). Consider `CCOc1c(OC)cccc1C(=O)NCC1(c2ccccc2)CCCC1`, for which the inhibition is -3.19% (inactive).

With `COc1cccc(NC(=O)CCNS(=O)(=O)c2ccc3c(c2)oc(=O)n3C)c1`, the inhibition is -2.44% (inactive). In the case of `CC(C)COP(=O)(c1ccc(N(C)C)cc1)C(Nc1ccccc1)c1cccnc1` (stereo not drawn), the inhibition is -0.443% (inactive). Consider `CCCc1ccc(OCc2ccc(C(=O)N/N=C/c3cccc([N+](=O)[O-])c3)o2)c(OC)c1`, for which the inhibition was 2.99% (inactive). As for `Cc1ccc(CCCOC(=O)C[N+]2(C)CCCCC2)cc1`, the figure is 75.2% (active); as for `O=C(Nc1ccccc1)c1cc2ccccc2[nH]1`, 2.51% (inactive). With `CN(CC(=O)Nc1ccc(F)c(F)c1F)C(=O)C1CC(=O)N(C2CCCC2)C1` (stereo not drawn) the figure was 0.598% (inactive); with `Cc1ccc(NC(=O)CN(C)C(=O)COC(=O)C(C)(C)Oc2ccc(Cl)cc2)cc1`, 1.01% (inactive). In the case of `O=C(CCC1CCCCC1)Nc1cc(C(F)(F)F)ccc1N1CCOCC1`, the inhibition is 1.06% (inactive). As to `COc1ccccc1N1CCN(C(=O)CCS(=O)(=O)c2ccc3c(c2)NC(=O)C(C)S3)CC1` (stereo not drawn), the inhibition is 0.853% (inactive). As to `Cc1cccc(N2C(=O)N3[C@H](c4ccc(F)cc4)[C@@H]4C(=O)N(C5CCCCC5)C(=O)[C@@H]4[C@]3(Cc3ccccc3)C2=O)c1`, the inhibition is 0.21% (inactive).

As for `CCN1C(=O)N[C@@H](c2ccccc2)[C@H](C(C)=O)[C@H]1C`, the inhibition is -2% (inactive). With `CCN1C(=NCCc2cccnc2)N[C@@H](c2ccccc2)C(C(=O)OC)=C1C` the figure was 67.6% (inactive); with `CCN1C(=NCCc2cccnc2)N[C@@H](c2ccccc2)[C@H](C(=O)OC)[C@H]1C`, 68.2% (active); with `CC1=C(C(N)=O)C(c2sccc2C)n2nnnc2N1` (stereo not drawn), 0.148% (inactive).

In the case of `Cc1cc(Cl)ccc1C(=O)C1CCCN(C(=O)c2nonc2C)C1` (stereo not drawn), the inhibition is -5.04% (inactive). For `Cc1ccccc1-n1c(C)cc(/C=N/NC(=O)c2ccc(CN3CCOCC3)cc2)c1C`, the inhibition is 0.38% (inactive).

As to `Cc1cc(=O)cc(C)n1-c1ccc(Cl)c(Cl)c1`, the inhibition is 1.75% (inactive).

With `Cc1cc(/C=N/NC(=O)CC2(C)OCCO2)c(C)n1-c1ccc(Cl)c(Cl)c1`, the inhibition was 56.8% (active).

`CCOc1ccc(S(=O)(=O)Nc2ccncc2)c(C)c1C`: the inhibition was -0.833% (inactive).
